The source made the active and inactive calls. A call without a number means that no potency is given here. Unless noted, calls come from the whole dose curve; as a rule, active = well fitted curve in the direction sought with a large enough effect in the repeat runs; inconclusive = weak or mixed curves; inactive = no such curve, though single readings can be large; an effect the other way counts as inactive or inconclusive.
What was measured:
[1] = qHTS assay to identify small molecule antagonists of the thyroid receptor (TR) signaling pathway - cell viability counter screen (AID 743064); note: nearly all actives have a fitted effect of over 50% in size
Method in brief: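 Counter screen for cytotoxicity: compound plus T3 (1 nM final) on GH3.TRE-Luc cells, 23.5 h at 37 °C, then fluorescence viability readout with CellTiter-Fluor.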

[2] = test system: thyroid hormone receptor (rat, GH3 cells); assay: qHTS assay to identify small molecule agonists of the thyroid receptor (TR) signaling pathway (AID 743066; calls by dose curve)
[3] = target: Estrogen receptor (Homo sapiens) (UniProt P03372); assay: qHTS assay to identify small molecule antagonists of the estrogen receptor alpha (ER-alpha) signaling pathway (AID 743069; active = well fitted curve in the direction sought with a large enough effect in the signal ratio in the repeat runs, not every such curve was filed as active; inconclusive = weak or mixed curves, or effect the other way; inactive = no such curve, though single readings can be large or run the other way; the % refers to the signal ratio; note: potency is the fitted concentration of half-maximal effect)
Chain of Estrogen receptor (Homo sapiens) (P03372 whole entry, looked up): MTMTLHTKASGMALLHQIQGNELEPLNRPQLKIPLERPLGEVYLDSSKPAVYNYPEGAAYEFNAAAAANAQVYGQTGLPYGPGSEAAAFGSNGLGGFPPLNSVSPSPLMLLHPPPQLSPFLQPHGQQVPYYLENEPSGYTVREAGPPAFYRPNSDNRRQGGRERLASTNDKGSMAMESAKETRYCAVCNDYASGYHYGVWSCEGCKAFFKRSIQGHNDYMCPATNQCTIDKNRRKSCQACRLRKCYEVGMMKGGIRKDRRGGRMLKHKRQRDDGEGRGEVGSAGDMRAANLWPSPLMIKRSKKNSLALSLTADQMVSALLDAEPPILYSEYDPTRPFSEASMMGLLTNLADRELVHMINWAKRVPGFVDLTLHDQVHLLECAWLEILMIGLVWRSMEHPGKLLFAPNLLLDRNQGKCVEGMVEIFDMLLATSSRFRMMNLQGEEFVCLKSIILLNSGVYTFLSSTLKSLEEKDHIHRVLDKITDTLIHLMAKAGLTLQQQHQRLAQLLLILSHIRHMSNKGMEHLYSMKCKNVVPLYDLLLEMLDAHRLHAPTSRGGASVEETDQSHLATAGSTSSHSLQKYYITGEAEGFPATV
Method in brief: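 ER-alpha-UAS-bla GripTite HEK293 line; 2% charcoal-stripped FBS overnight; plated, 4 hr 37C/5% CO2; cpd in DMSO + 17beta-estradiol, 18 hr 37C; LiveBLAzer B/G FRET substrate 2 hr RT; fluorescence intensity.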

[4] = qHTS assay to identify small molecule antagonists of the estrogen receptor alpha (ER-alpha) signaling pathway - cell viability counter screen (AID 743074; calls by dose curve;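 note: HEK293 cells carrying ER-alpha-UAS-bla reporter stimulated with 17beta-estradiol; nearly all actives have a fitted effect of over 45% in size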)
[5] = target: Estrogen receptor (Homo sapiens) (UniProt P03372); assay: qHTS assay to identify small molecule agonists of the estrogen receptor alpha (ER-alpha) signaling pathway (AID 743075; calls by dose curve;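 note: HEK293 GripTite cells with ER-alpha and UAS-driven beta-lactamase reporter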)
[6] = qHTS assay to identify small molecule antagonists of the estrogen receptor alpha (ER-alpha) signaling pathway using the BG1 cell line (AID 743080; calls by dose curve;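 note: BG1 cells stimulated with 17beta-estradiol alongside compound; series mostly up to about 70 µM; nearly all actives have a fitted effect of over 25% in size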)
Method in brief: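 Luciferase inhibition measured with ONE-Glo after 30 min at RT in BG1Luc4E2 cells given test compounds and 17beta-estradiol for 21.5 h at 37 C; CellTiter-Fluor viability read in the same wells beforehand.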

[7] = qHTS assay to identify small molecule antagonists of the estrogen receptor alpha (ER-alpha) signaling pathway using the BG1 cell line - cell viability counter screen (AID 743081);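 note: compound given together with 17beta-estradiol as the ER stimulus; series mostly up to about 70 µM; nearly all actives have a fitted effect of over 45% in size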
Aromatase (Homo sapiens) = Aromatase (Homo sapiens) (UniProt P11511); assay: qHTS assay to identify aromatase inhibitors (AID 743083); note: series mostly up to about 70 µM; nearly all actives have a fitted effect of over 55% in size
Chain of Aromatase (Homo sapiens) (P11511 whole entry, looked up): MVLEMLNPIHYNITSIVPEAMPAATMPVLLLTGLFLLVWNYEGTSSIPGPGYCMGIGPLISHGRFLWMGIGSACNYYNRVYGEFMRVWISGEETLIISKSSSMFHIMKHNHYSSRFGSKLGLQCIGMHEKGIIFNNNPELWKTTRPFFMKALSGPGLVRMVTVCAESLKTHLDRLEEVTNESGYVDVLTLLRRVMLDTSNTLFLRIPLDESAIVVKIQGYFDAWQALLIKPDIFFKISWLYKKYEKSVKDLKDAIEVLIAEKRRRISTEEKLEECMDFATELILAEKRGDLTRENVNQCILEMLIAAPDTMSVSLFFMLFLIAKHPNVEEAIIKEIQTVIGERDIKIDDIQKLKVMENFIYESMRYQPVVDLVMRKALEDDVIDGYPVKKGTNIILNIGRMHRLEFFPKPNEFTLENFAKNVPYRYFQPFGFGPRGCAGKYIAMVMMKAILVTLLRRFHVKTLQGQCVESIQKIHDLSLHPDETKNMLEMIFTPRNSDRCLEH

[8] = target: Estrogen receptor (Homo sapiens) (UniProt P03372); assay: qHTS assay to identify small molecule agonists of the estrogen receptor alpha (ER-alpha) signaling pathway using the BG1 cell line (AID 743079); note: nearly all actives have a fitted effect of over 20% in size; note: potency is the fitted concentration of half-maximal effect
[9] = qHTS assay to identify small molecule antagonists of the thyroid receptor (TR) signaling pathway (AID 743065); note: series mostly up to about 70 µM; nearly all actives have a fitted effect of over 55% in size
Method in brief: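 Antagonism measured as loss of luciferase signal in GH3 cells stably carrying a TRE-luciferase reporter, co-treated with compound and T3 (1 nM final) for 23.5 h at 37 C. Viability was read in the same well by CellTiter-Fluor.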

SMILES	Potency [1]	Potency [2]	Potency [3]	Potency [4]	Potency [5]	Potency [6]	Potency [7]	Potency (Aromatase (Homo sapiens))	Potency [8]	Potency [9]
NP(N)(=O)NC(=O)c1ccc(F)cc1	inactive	inactive	inactive	inactive	inactive	inactive	inactive	inactive		
CCOC(=O)c1cn2nc(OP(=S)(OCC)OCC)cc2nc1C	inactive	inactive		inactive	inactive	inactive	inactive	inactive	inactive	
CCCCCCCCP(=O)(O)O	inactive	inactive		inactive			inactive	inactive		inactive
CN(C)C(=O)Nc1cccc(OC(=O)NC(C)(C)C)c1	inactive	inactive	inactive	inactive	inactive	inactive	inactive	inactive	inactive	
CC(Oc1cccc(Cl)c1)C(=O)O (stereo not drawn)		inactive		inactive			inactive	inactive		inactive
O=C(N/N=C/c1ccc([N+](=O)[O-])o1)c1cc([N+](=O)[O-])cc([N+](=O)[O-])c1O		inactive		inactive				inactive		inactive
CCCN(CCC)C(=O)Cc1c(-c2ccc(Cl)cc2)nc2ccc(Cl)cn12		inactive		inactive	inactive	inactive	inactive	inactive	inactive	
Cc1nc2ccccc2c(=O)n1-c1ccccc1Cl		inactive	inactive		inactive	inactive		inactive	33.6 µM (active)	
CN1C(=O)CN=C(c2ccccc2)c2cc([N+](=O)[O-])ccc21		inactive	inactive	inactive	inactive		inactive	inactive		
O=C(O)C(F)(F)C(F)(F)C(F)(F)C(F)(F)C(F)(F)C(F)(F)C(F)(F)C(F)(F)F		inactive	27.5 µM [inconclusive] (active)	inactive	inactive		inactive	inactive	inactive	
CCC1(CC)C(=O)NC(=O)NC1=O		inactive	inactive	inactive	inactive		inactive	inactive	inactive	
CC(Cl)C(=O)O (stereo not drawn)		inactive		inactive			inactive	inactive		inactive

— PubChem BioAssay (Tox21)
